RT RNaseH block: inhibitors of HIV-1 reverse transcriptase RNase H. P04585. RT-RNase H RNA/DNA duplex cleavage, fluorescence. inhibition, % at 10 µM. 65,000 compounds, 1.9% hits. AID 565; in the data active = inhibition above about 50%
RmlC RmlD mix: RmlC/RmlD inhibition, mixture screen; RmlC/RmlD coupled enzyme inhibition, 384-well mixture HTS; inhibition, % at 5.5 µM; 110,000 compounds, 0.39% hits; AID 1532; in the data active = inhibition above about 30%, passing the limit was not always enough
An asterisk follows results filed as active. Shown is part of a subset that was picked to be rich in hits.

How did COc1ccccc1C1c2c(oc3ccc(Cl)cc3c2=O)C(=O)N1c1cc(C)on1 (centres undefined) do in these assays?
RT RNaseH block: 51*

Results for COc1cc(-c2nnc(SC/C=C/c3ccccc3)n2N)cc(OC)c1OC ?
RmlC RmlD mix: -2

What do the screens show for `Cc1ccc(-n2c(SCC(=O)NCc3ccco3)nc3sc(C)c(C)c3c2=O)cc1`?
RT RNaseH block: 55*; RmlC RmlD mix: 3

How did CCN(CC)CC1CCCCN1CC(=O)N1c2ccccc2C(=O)Nc2cccnc21 (centres undefined) do in these assays?
RmlC RmlD mix: -9

What do the screens show for `COC(=O)C1=CNC=C(C(=O)OC)C1c1ccc(Cl)cc1`?
RT RNaseH block: -27; RmlC RmlD mix: -24

Results for O=C(CSc1ccccn1)c1ccc(F)cc1 ?
RT RNaseH block: 65*; RmlC RmlD mix: -2

How did Cn1c(=O)c(=O)n(C)c2cc(S(=O)(=O)N3CCOCC3)ccc21 do in these assays?
RT RNaseH block: -22; RmlC RmlD mix: 0

How did Cc1cc(-n2c(=O)c(C#N)cc3c(=O)n4ccccc4nc32)no1 do in these assays?
RT RNaseH block: 4; RmlC RmlD mix: 55*

How did COc1nc(Oc2ccc(C(=O)O)cc2)nc(Oc2ccc(C(=O)O)cc2)n1 do in these assays?
RmlC RmlD mix: -6

Results for N#Cc1c(N)nc2c(c1-c1cccnc1)CCCCC2 ?
RT RNaseH block: -13; RmlC RmlD mix: -10

What do the screens show for `CO/C([O-])=N/c1c[n+](-c2ccc(C)cc2)no1`?
RT RNaseH block: 3; RmlC RmlD mix: -1

Results for Cc1cccc(-n2c(C)cc(/C=N/n3cnnc3)c2C)c1 ?
RmlC RmlD mix: -13

What do the screens show for `Cc1cc(=O)[nH]c(/N=C(/NC(=O)c2ccccc2)Nc2ccc3c(c2)OCCO3)n1`?
RT RNaseH block: 48

What do the screens show for `CCN1CCN(c2nc3ccccc3s2)CC1`?
RmlC RmlD mix: 67

What do the screens show for `CCOC(=O)NC1(Nc2ccc(Cl)cn2)Oc2ccccc2O1`?
RT RNaseH block: 57*; RmlC RmlD mix: 6

Results for C/C(=N\O)C(=O)C(CN1CCCCC1)CN1CCCCC1 ?
RT RNaseH block: 51*; RmlC RmlD mix: -4

How did Cc1ccccc1-n1c(=O)c(C#N)cc2c(=O)n3ccccc3nc21 do in these assays?
RmlC RmlD mix: 123

What do the screens show for `CCOC(=O)N1CCN(c2ncnc3c2cnn3-c2ccc(Cl)cc2)CC1`?
RT RNaseH block: 69*; RmlC RmlD mix: -11

How did CCCc1cc(=O)oc2c(CN3CCCC3)c(O)c(Cl)cc12 do in these assays?
RT RNaseH block: 2; RmlC RmlD mix: 59*

What do the screens show for `Cc1nc2sc(C(=O)O)c(N)c2c2c1COC(C)(C)C2`?
RT RNaseH block: 9; RmlC RmlD mix: 5

How did O=C(NCc1ccccn1)c1coc(=O)c(Br)c1 do in these assays?
RT RNaseH block: 5; RmlC RmlD mix: 34*

What do the screens show for `CCCCNC(=O)c1onc(CSc2cccc3ccccc23)c1C(=O)O`?
RmlC RmlD mix: -9

What do the screens show for `CCC1(C)Cc2c(C#N)c(N)sc(=S)c2CO1` (centres undefined)?
RT RNaseH block: 26; RmlC RmlD mix: -10

Results for O=C(O)c1ccc2c(c1)-c1nc3ccccc3n1C2=O ?
RmlC RmlD mix: 122*

What do the screens show for `Cn1c(=O)c2c(nc(SCC(=O)NC3CCCCC3)n2C)n(C)c1=O`?
RT RNaseH block: -8

How did O=C1CN=C(Nc2ccccc2Cl)N1Cc1ccc2c(c1)OCO2 do in these assays?
RmlC RmlD mix: 5

Results for Cc1ccc(CN2[C@@H](CC(C)C)COCCS2(=O)=O)cc1 ?
RmlC RmlD mix: -7

Results for CCN(CC)c1cccc(OC2=NS(=O)(=O)c3ccccc32)c1 ?
RT RNaseH block: 55*; RmlC RmlD mix: 125

How did CCOC(=O)c1c(-c2ccccc2)csc1NC(=O)c1ccc(N2C(=O)CCC2=O)cc1 do in these assays?
RmlC RmlD mix: 20

What do the screens show for `COc1cc(OC)c2c3c(c(C4CCCCC4)nc2c1)CCC3`?
RmlC RmlD mix: -40

Results for Cc1ccc(CN(Cc2cccnc2)C(=O)CN2C(=O)COc3ccccc32)o1 ?
RT RNaseH block: -6; RmlC RmlD mix: 3

Results for CC(=O)n1cc([C@H]2C=C(C(=O)N3CCN(Cc4ccccc4)CC3)O[C@@H](OCc3ccc(CO)cc3)C2)c2ccccc21 ?
RmlC RmlD mix: -8

How did Cc1ccc(NC(=O)c2cc(NC(=O)c3ccco3)ccc2N2CCOCC2)cc1 do in these assays?
RT RNaseH block: 10; RmlC RmlD mix: -4

What do the screens show for `CC(C)Cn1c(N)c(C(=O)CSc2ccc3c(c2)OCCO3)c(=O)n(C)c1=O`?
RT RNaseH block: 9; RmlC RmlD mix: -15

What do the screens show for `CCCNC(=O)CC1C(=O)N(Cc2ccccc2)C(C)c2nc3ccccc3n21` (centres undefined)?
RmlC RmlD mix: 2

How did COC(=O)c1cc(NS(=O)(=O)c2ccc3c(c2)CCC(=O)N3)cc(C(=O)OC)c1 do in these assays?
RT RNaseH block: -9; RmlC RmlD mix: 14

How did CCN1C(=O)N[C@@H](c2cccs2)C(C(C)=O)=C1C do in these assays?
RmlC RmlD mix: -17

Results for CCCCCCCCCCCCCCCC(=O)OC[C@H](COP(=O)([O-])OCC[N+](C)(C)C)OC(=O)CCCCCCCCCCCCCCC ?
RmlC RmlD mix: -5

What do the screens show for `O=C(Cn1nc(Cc2cccnc2)c2ccccc2c1=O)NCc1ccc(F)cc1`?
RmlC RmlD mix: 4

Results for COc1ccc(CSc2nnc(Cc3sc(-c4ccccc4)nc3-c3ccccc3)o2)cc1 ?
RmlC RmlD mix: -8

Results for Cc1ccc(/C=c2\sc3nc(-c4ccccc4Br)nn3c2=O)o1 ?
RT RNaseH block: 51*

How did O=C1C2C3C=CC(C3)C2C(=O)N1CNc1ccccn1 (centres undefined) do in these assays?
RmlC RmlD mix: 9

How did CCc1cc(=O)oc2c(CN3CCCC3)c(O)c(Cl)cc12 do in these assays?
RT RNaseH block: -5; RmlC RmlD mix: 90*

How did S=C1SCN(Cc2ccccn2)CN1Cc1ccco1 do in these assays?
RT RNaseH block: 52*; RmlC RmlD mix: 7

How did CCNC(=O)c1c(N)sc2c1CCCCC2 do in these assays?
RT RNaseH block: 57*; RmlC RmlD mix: 68

How did CCOC(=O)c1c(-c2ccccc2)csc1NC(=O)c1nn(CC)cc1Br do in these assays?
RT RNaseH block: 67*; RmlC RmlD mix: 131

Results for Cc1cc(C)c(S(=O)(=O)N2CCCCC2)c(C)c1N(C)S(=O)(=O)c1ccccc1 ?
RmlC RmlD mix: -3

Results for CCCOc1ccc(OCCOCCN2CCc3ccccc3C2)cc1 ?
RmlC RmlD mix: 6

Results for COC(=O)c1ccc2c(=O)n(CC3CCCO3)c(SCC(=O)Nc3ccccc3Cl)nc2c1 (centres undefined) ?
RmlC RmlD mix: 15

Results for O=C1OC(c2ccc(Cl)cc2)/C(=C(/O)c2ccccc2)C1=O (centres undefined) ?
RmlC RmlD mix: -9

How did CCOC(=O)N1CCC(NC(=O)c2ccc3c(c2)N(C)CCS3)CC1 do in these assays?
RT RNaseH block: 0; RmlC RmlD mix: 61*

How did Cc1ccc(S(=O)(=O)Nc2ccc3oc(=O)sc3c2)c(C)c1 do in these assays?
RT RNaseH block: 60*; RmlC RmlD mix: 3

Screening data deposited in PubChem BioAssay by several laboratories.
